# Source: PubChem (ICCB-Longwood Screening Facility, Harvard Medical School)
# Compounds with a hit are over-represented: about 0.68% of the library has one in this group of screens.
# Mtb hypoxia inh = Mtb hypoxia fluorescent reporter inhibition; M. tuberculosis hypoxia-regulated fluorescent reporter, fluorescence; fluorescence inhibition, % (no concentration beside the values); 0.1% of 300,000 active; AID 1159583; in the data active = fluorescence inhibition mostly above about 23%, no sharp cut-off; inactive = mostly below about 17%
# RN4220 kill = S. aureus RN4220 growth inhibition. 0.33% of 330,000 active. OD600, 16 h. inhibition, % (concentration not given with the values); in the data active = inhibition above about 85%
# ugtP null kill = kills S. aureus RN4220 lacking UgtP; S. aureus RN4220 ugtP deletion, OD600 growth, 16 h; growth inhibition, % (test concentration not listed); 0.54% of 330,000 active; in the data active = growth inhibition above about 68%
# Numbers stand for hits; - = inactive; . = no result shown; ! = not active in a repeat.
SMILES,Mtb hypoxia inh,RN4220 kill,ugtP null kill
C(C#CCCCCCCCCC[n+]1ccccc1)#CCCCCCCCCC[n+]1ccccc1,.,100,101
COc1ccc(C(=O)Nc2ccc(C)cc2C(=O)c2ccccc2)cc1,-,-,-
Fc1ccc2[nH]c3c(N4CCc5ccccc5C4)ncnc3c2c1,.,-,-
CCCCCCCCCC[n+]1cccc2c3ccccc3ccc21,-,100,100
O=C(NCc1ccco1)c1ccccc1NS(=O)(=O)c1ccc(Cl)s1,.,-,-
COc1ccc(C(C)=NNC2=NCCN2)cc1Cl,-,-,-
Cc1ccc(NC(=O)c2nc[nH]c2C(=O)NC(C)C(=O)OC(C)(C)C)cc1 (stereo not given),-,-,-
CCN1CC2C3C(=O)N(C)C(=O)C3[C@](Cc3ccccc3)(C1=O)N2C(=O)c1ccc(Cl)cc1 (stereo not given in full),-,-,-
O=C(O)CCc1ccc(-c2ccccc2)n1-c1cccc(C(=O)O)c1,-,-,-
O=c1c2ccccc2nc(/C=C/c2ccc(O)cc2)n1-c1ccccc1O,-,95,91
COc1cc(C(=O)NCCSc2ccc(Cl)cc2)cc(OC)c1OC,-,-,-
O=C(NN=Cc1ccc(Oc2ccccc2)cc1)c1csnn1,-,-,-
O=C(NN=Cc1ccccn1)C1COc2cc3ccccc3cc2O1 (stereo not given),.,-,-
Cc1cc(N2CCCC2)nc2c(C)cccc12,-,-,-
Cc1cccc(NCC(=O)NN=Cc2ccc(Br)cc2)c1,-,-,-
CC(C)(C)N1C(=O)C2C(c3ccc(Br)cc3)N3C(=O)N(c4cccc(F)c4)C(=O)[C@@]3(Cc3ccccc3)C2C1=O (stereo not given in full),-,-,-
COc1cc2c(cc1NC(=O)CCC(=O)O)oc1ccccc12,-,-,-
COc1ccccc1C(=O)Nc1ccccc1SC(=O)c1ccccc1OC,-,-,89
CCc1ccc(-n2c(C)cc(C=NNC(=O)OC)c2C)cc1,-,-,-
CSCCC(NC(=O)NCCC1=CCCCC1)C(=O)O (stereo not given),-,-,-
O=C1NC(Cc2ccccc2)C(=O)N1Cc1ccccc1 (stereo not given),-,-,-
C=CCC(CC(=O)NC(CO)Cc1ccccc1)C(=O)NC(COC(=O)C(CC=C)Cc1ccc(F)cc1)Cc1c[nH]c2ccccc12 (stereo not given),36.2!,-,-
Cc1noc(C)c1NC(=O)N(C)CC1Oc2c(NS(=O)(=O)c3cccs3)cccc2C(=O)N(C(C)CO)CC1C (stereo not given),-,-,-
COC(=O)[C@@]12CCCCN1C(c1ccc(-c3ccc(OC)cc3)cc1)C1C(=O)N(C)C(=O)C12 (stereo not given in full),-,-,-
COc1ccc(CNC(=O)CC(C)=NNC(=O)c2cnccn2)cc1,-,-,-
SMILES,Mtb hypoxia inh,RN4220 kill,ugtP null kill
COc1ccc(N2C(=O)N3C4c5ccccc5OCC4C(c4ccccc4)[C@@]3(C)C2=O)cc1 (stereo not given in full),-,-,-
COc1ccc(/C=C/C(=O)c2ccc(C(=O)/C=C/c3ccc(OC)c(OC)c3)cc2)cc1OC,-,-,-
Cc1cc(/C=C2\Sc3ccccc3N2C)cc(C)[n+]1CC1CCCO1 (stereo not given),.,100.2,100.6
c1ccc(CNc2nc(-c3ccccc3)nc3ccccc23)cc1,-,-,-
CN1/C(=C\C(=O)Nc2ccc(F)cc2)C(C)(C)c2ccccc21,-,-,-
c1ccc(-c2sc3ccccc3c2-c2ccc(OCCN3CCCCC3)cc2)cc1,-,-,-
CC(C)CC(CO)N1CCN(Cc2ccccc2)CCC1=O (stereo not given),-,-,-
Cc1ccc(NC(=O)c2ccccc2NS(=O)(=O)c2ccc(Cl)s2)cc1,-,-,90
Cc1ccc(-n2nnnc2SC(C(=O)c2c[nH]c3ccccc23)c2ccccc2)cc1 (stereo not given),-,-,90.3
CC1CN(C(=O)/C=C/c2ccc3c(c2)OCO3)CC(C)O1 (stereo not given),91.1,-,-
CCSc1ncnc2sc3c(c12)CCC3,-,-,-
Cc1cccc(C2C3C(=O)N(Cc4ccccc4)C(=O)C3[C@]3(Cc4ccccc4)C(=O)N(c4cccc(Cl)c4)C(=O)N23)c1 (stereo not given in full),-,-,-
Cc1ccccc1C=CC(=O)c1ccc([N+](=O)[O-])o1,-,-,100.6
Oc1ccccc1-c1nc2ccccc2nc1-c1ccccc1,-,-,-
Cc1cccc(N=Cc2[nH]c3ccc(Br)c(Cl)c3c2O)c1,-,-,100.3
Cc1ccc(/C=C2\C(=O)Nc3ccccc32)o1,-,-,100.3
Cc1ccc(S(=O)(=O)N2C(c3ccc(Cl)c(Cl)c3)CC=C(C(=O)O)C2c2ccc(Cl)cc2)cc1 (stereo not given),-,-,90
CC(=O)Oc1ccc(C#CC=C2c3ccccc3C(=O)N2c2ccccc2)cc1,-,-,-
COc1cc(NS(=O)(=O)c2ccc(NC(=O)C=Cc3cccc([N+](=O)[O-])c3)cc2)ncn1,-,-,-
O=c1c2ccccc2nc(/C=C/c2ccc(O)c(O)c2)n1-c1ccccc1,-,-,-
N#CC(=NNc1ccc([N+](=O)[O-])cc1)C(=N)N1CCOCC1,-,-,-
COC(=O)C(O)(NC(=O)c1ccncc1)C(F)(F)F (stereo not given),-,84.3,-
CC(C)Cn1nc(C(=O)Nc2cccc(S(=O)(=O)N3CCCC3)c2)c2ccccc2c1=O,-,-,-
Cc1ccc(NC(=O)c2ccc(C)cc2)cc1,-,-,-
Oc1ccccc1-c1nc2c3ccccc3c3ccccc3c2[nH]1,-,100.4,97.9
SMILES,Mtb hypoxia inh,RN4220 kill,ugtP null kill
Cc1cccc[n+]1CCCCCCCCCC[n+]1ccccc1C,-,-,-
Cc1cccc(C2(c3cccc(C)c3)CC2C(=O)Nc2ccc([N+](=O)[O-])cc2O)c1 (stereo not given),-,100,100
N/C(=N\N=Cc1ccc(Br)cc1)NN=Cc1ccc(Br)cc1,-,101,100
CCOC(=O)CC1c2ccccc2S(=O)(=O)N1c1cccc(OC)c1 (stereo not given),-,-,-
COc1ccc(C(=O)NC(=S)Nc2ccc(N3CCOCC3)cc2)cc1Cl,-,-,99
Cc1ccc(C(=O)OCC(=O)c2c[nH]c3ccccc23)cc1,-,-,-
CC=C(C)C(=O)N1CC2(CC(c3cccc(NC(=O)CCCCC)c3)=NO2)CC1C(N)=O (stereo not given),-,-,-
COc1cc(C=C2SC(=O)N(Cc3ccccc3Cl)C2=O)ccc1OCc1ccncc1,.,-,-
CC(Cc1ccccc1)=NNC(=O)CNC(=O)C(c1ccccc1)c1ccccc1,-,-,-
CCSc1nc2sc3c(c2c(=O)n1C1CCCCC1)CCN(C)C3,-,-,-
C=CC1C(OC2OC(CO)C(O)C(O)C2O)OC=C2C(=O)OCC[C@]21O (stereo not given in full),-,-,-
Cc1nnc(NCc2ccccc2)c2ccccc12,80.8,-,-
